Screens (PubChem)
Hits are enriched below; roughly 21% of the tested compounds scored in any of these assays.
TDP1 cell CPT = growth inhibition of DT40 Tdp1-/-;hTDP1 cells with camptothecin (screen for TDP1 inhibitors); actives 12% (n = 420,000); chicken DT40 Tdp1-/-;hTDP1 cells + 20 nM CPT, ATP luminescence, 48 h; AID 686979; Potency, µM (series often up to 46.2 µM), for inactives: at the top dose activity change, negative = growth inhibition, usual class: inhibitors; further: potency means the concentration at half of the fitted maximal effect; nearly all actives have a fitted effect of over 55% in size
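Chicken DT40 Tdp1-/- cells stably complemented with human TDP1 were seeded at 400 cells/well in medium containing 20 nM camptothecin, exposed to pin-transferred compounds, and grown at 37 °C for at least 48 hr. Viability was read as ATP luminescence.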
TDP1 cell noCPT = qHTS for Inhibitors of human tyrosyl-DNA phosphodiesterase 1 (TDP1): qHTS in cells in absence of CPT | Potency, µM (doses to about 46.2 µM), without a hit: at the top dose activity change, negative = growth inhibition, actives largely listed as inhibitors | actives 15% (n = 420,000) | AID 686978, 2013 | DT40 Tdp1-/- hTDP1 cells, no CPT, ATP luminescence, 48 h; further: potency means the concentration at half of the fitted maximal effect; nearly all actives have a fitted effect of over 55% in size
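Seeded 400 DT40-hTDP1 cells/well (vehicle DMSO, no 20 nM CPT); pinned compounds; ≥48 hr at 37 °C; CellTiter-Glo luminescence as viability measure.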
VP16 counter = Gal4-VP16 reporter inhibition counter-screen; Drosophila S2 Gal4-VP16 UAS-luciferase, luminescence, 20 h; Potency, µM (top dose mostly 53.6 µM), for the others: top-dose activity, negative = inhibition, most hits filed as inhibitors; AID 2546; actives 3.5% (n = 310,000);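 further: Gal4-VP16 expression switched on by copper sulfate through the metallothionein promoter; potency means the concentration at half of the fitted maximal effect; nearly all actives have a fitted effect of over 50% in size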
RORgamma inh = inhibitors of mouse ROR gamma transcriptional activity; P51450; AID 2551; Potency, µM (top dose mostly 53.6 µM), for inactives: at the top dose activity change, negative = inhibition, actives largely listed as inhibitors; actives 5.4% (n = 310,000); Drosophila S2 Gal4-RORgamma UAS-luciferase reporter, 20 h; further: potency means the concentration at half of the fitted maximal effect; nearly all actives have a fitted effect of over 60% in size
Target sequence (P51450 whole entry, looked up, the tested form may be a part): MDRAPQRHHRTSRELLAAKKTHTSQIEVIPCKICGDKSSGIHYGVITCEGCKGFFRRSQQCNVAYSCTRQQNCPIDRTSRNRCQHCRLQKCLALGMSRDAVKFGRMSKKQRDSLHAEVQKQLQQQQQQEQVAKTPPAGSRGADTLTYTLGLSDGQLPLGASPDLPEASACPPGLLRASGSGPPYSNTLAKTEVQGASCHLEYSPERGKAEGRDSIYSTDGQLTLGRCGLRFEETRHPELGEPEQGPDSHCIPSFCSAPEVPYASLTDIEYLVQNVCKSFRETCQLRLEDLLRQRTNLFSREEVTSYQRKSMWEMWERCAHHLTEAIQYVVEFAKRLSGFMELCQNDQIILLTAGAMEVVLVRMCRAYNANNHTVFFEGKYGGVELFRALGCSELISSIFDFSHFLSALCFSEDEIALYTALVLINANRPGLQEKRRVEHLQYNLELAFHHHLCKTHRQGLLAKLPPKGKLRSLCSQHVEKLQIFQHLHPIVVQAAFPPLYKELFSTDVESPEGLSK
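Stably transfected Drosophila Schneider cells are the test system, with ROR gamma fused to Gal4 and luciferase under UAS control; luminescence is read after 20 hr of 700 uM copper sulfate induction at ambient temperature.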
IL-1B inflam inh = inflammasome signaling inhibition, IL-1 beta readout. activity change, % at 57.5 µM. actives 4.7% (n = 360,000). THP-1 LPS/ATP IL-1B secretion, AlphaLISA, 16 h; hits give low values; in the data active means activity change below about -50%; inconclusive means mostly about -30% to -49%
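Secreted IL-1B measured by AlphaLISA bead assay after 16 h compound exposure of THP-1 cells; compounds (final up to 57.5 uM) added 1 h before LPS (250 ng/mL) and ATP (1.25 mM) stimulation; lower signal means less secretion.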
ELG1 repair inh = blocks ELG1-dependent DNA repair in HEK293T cells; HEK293T ELG1-luciferase reporter, luminescence, 16 h; DNA damage induced by 5-fluorouridine; Potency, µM (titrated, usually from 46.1 µM), without a hit: at the top dose activity change, negative = inhibition, hits mostly inhibitors; actives 2.3% (n = 330,000); AID 504467; further: potency means the concentration at half of the fitted maximal effect; nearly all actives have a fitted effect of over 55% in size
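Quantitative HTS, concentration-response format. 2,000 cells/well co-treated with 5-fluorouridine and compound, 16 hr in 5% CO2 at 37 °C; ONE-Glo luminescence read after 30 min.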
* marks the source's active call; other numbers are inactive results; ? = inconclusive; nt = no result given; [ ] = another dose, or the depositor's remark. Unless noted, the call rests on the fitted dose curve; in most records, active means well fitted curve in the direction sought with a large enough effect; inconclusive means small, poorly fitted or top-dose-only effect, or another doubt; inactive means no such curve, though single readings can be large; an effect the other way counts as inactive or inconclusive. On the % scale 0 is the no-effect control and ±100 the full control effect.

SMILES	TDP1 cell CPT	TDP1 cell noCPT	VP16 counter	RORgamma inh	IL-1B inflam inh	ELG1 repair inh
Cc1ccc(Cn2nnc3c(=O)[nH]c(C4CCN(S(=O)(=O)c5ccccc5F)CC4)nc32)cc1	-4%	0%	-2%	5%	-61*	12%
CCOc1ccc(C2C(=O)N(C3CCCCC3)CC(=O)N2Cc2ccc(F)cc2)cc1OC (stereo not drawn)	?	-23%	nt	nt	nt	nt
COC(=O)C1=C(C)NC2=C(C(=O)CC(C)(C)C2)C1c1ccccn1 (stereo not drawn)	2%	-3%	-19%	9%	20	10%
CCOC(=O)CCN1C(=O)[C@H]2[C@H]3[C@H](O)[C@H](O)C/C(=N/OCc4ccccc4)[C@@H]3CC[C@@H]2C1=O	nt	nt	4%[10 µM]	6%[10 µM]	nt	nt
Cc1ccc(Cn2nnc3c(=O)[nH]c(C4CCN(S(=O)(=O)c5ccc(S(=O)(=O)NC6CC6)cc5)CC4)nc32)cc1	?	?	-2%	36%	?	?
CC(C)(C)C1=CC(=O)C(N2CCOCC2)=CC1=O	7.3µM*	21µM*	?	10µM*	35	2%
COc1cc2ncnc(NCc3ccco3)c2cc1OC	18µM*	?	-3%[10 µM]	?	-11	?
CCOc1ccc(NC(=O)CN(C)C(=O)c2c(C)nn(Cc3ccccc3Cl)c2C)cc1OCC	-20%	-1%	nt	nt	-26	nt
COC(=O)c1c(-n2c(C)cc(C=O)c2C)sc2c1CCCC2	?	22µM*	0%	18%	-63*	6%
O=C(c1cccc2ccccc12)N1CCCCC1	0%	-18%	nt	nt	6	30%
COc1ccccc1C(=O)NC1(C(F)(F)F)C(=O)Nc2c1c(=O)[nH]c(=O)n2-c1ccccc1 (stereo not drawn)	-1%	-6%	nt	nt	nt	nt
COCCCn1c(SCC(=O)Nc2ccc(C(C)=O)cc2)nc2ccccc2c1=O	?	21µM*	1%	?	-20	?
CCN(c1cccc(C)c1)c1ncnc2nc[nH]c12	-28%	-30%	-3%	0%	-4	?
CCCCCCSc1cccc(-c2nc3cc(C)ccn3c2NC2CCCCC2)c1	21µM*	16µM*	nt	nt	-74*	?
CC(CCl)n1c(=O)c2ccccc2n1C(=O)c1ccccc1 (stereo not drawn)	-21%	?	nt	nt	2	nt
Cc1ccc(-c2c(CN3CCN(c4cc(C)ccc4C)CC3)csc2C)cc1	?	16µM*	nt	nt	nt	nt
O=S(=O)(c1cccs1)N1CCN(CC(O)COc2cc(Cl)ccc2Cl)CC1 (stereo not drawn)	?	23µM*	18µM*	-10%	-16	8.2µM*
CCc1nn2c(=O)cc(COC(=O)c3cccc(NC(=O)c4ccccc4C)c3)nc2s1	21µM*	15µM*	nt	nt	nt	nt
COc1ccc(S(=O)(=O)c2c(C(=O)c3ccc(C)c(C)c3)cnc3ccc(F)cc23)cc1	7.3µM*	6.5µM*	nt	nt	nt	nt
COC(=O)c1ccc(C(=O)OC)c(NC(=S)N2CCCCC2C)c1 (stereo not drawn)	-29%	?	?	16µM*	-9	-2%
Cc1cccc(N2CCN(S(=O)(=O)c3ccc4c(c3)CCCN4C(=O)C3CCC3)CC2)c1C	?	16µM*	-7%	17%	15	-13%
O=[N+]([O-])c1cc(-c2cnc3ccccc3n2)ccc1Oc1ccc(Cl)cc1	18µM*	?	-20%	?	31	?
CCOC(=O)C1=C(C)Nc2ccccc2N=C1NC(=O)c1oc2ccccc2c1COC	21µM*	16µM*	nt	nt	0	11µM*
CCOc1ccc(CN2CCSCC2)cc1	2%	-6%	-2%	-43%	-3	0%
CCCCNC(=O)C[C@@H]1C[C@@]2(C(=O)OCC)CCCC=C2N(CCC2=CCCCC2)C1=O	8.2µM*	8.2µM*	nt	nt	-2	nt
SMILES	TDP1 cell CPT	TDP1 cell noCPT	VP16 counter	RORgamma inh	IL-1B inflam inh	ELG1 repair inh
O=C(NCC(=O)N(c1ccc2c(c1)OCO2)C(C(=O)NC1CCCC1)c1ccncc1)c1ccco1 (stereo not drawn)	23µM*	23µM*	-2%	6%	21	2%
Cc1ccc(S(=O)(=O)NCC(=O)NNC(=O)c2ccccc2Cl)cc1C	2%	-7%	nt	nt	15	-18%
COc1ccc(Br)cc1CNC(=O)C1CCN(S(=O)(=O)N2CCCC2)CC1	-4%	-29%	-1%	7%	-9	-15%
COc1ccc(C(=O)N2CCC3(CC2)CN(C(=O)NC(C)C)C3)cc1	10%	1%	4%	-15%	nt	nt
O=C(CCn1c(=O)c2ccccc2n(CC(=O)Nc2cccc(F)c2)c1=O)NCCc1ccccc1	5%	-28%	nt	nt	nt	nt
Cn1c(SCc2ccccc2Br)nc2ccccc2c1=O	?	?	-8%	5%	58	-24%
COc1ccc(C(=O)N2CC(c3ccc(Cl)cc3)CC2=O)cc1 (stereo not drawn)	-1%	-20%	nt	nt	-29	nt
O=C(Cc1cccc2ccccc12)NO	-2%	-26%	nt	nt	nt	nt
Cc1cc2n(n1)CCC(=O)N2Cc1ccc(C(=O)Nc2ccc(Br)c(C)c2)cc1	-28%	?	nt	nt	nt	nt
COc1ccc(CCNC(=O)C(=O)c2cn(CC(=O)N3CCCC3)c3ccccc23)cc1OC	-9%	21µM*	nt	nt	-30	nt
Cc1c(C(=O)c2ccc(Cl)c(Cl)c2)cnc2cc3c(cc12)OCO3	?	?	?	?	-22	?
O=C1c2ccc3c4c(ccc(c24)C(=O)N1c1cccc(O)c1)C(=O)N(c1cccc(O)c1)C3=O	4.1µM*	6.5µM*	?	?	-13	6.5µM*
COc1ccc(NC(=O)C2CCCN(S(=O)(=O)c3ccc(Cl)cc3)C2)cc1 (stereo not drawn)	-1%	-1%	nt	nt	nt	nt
COc1ccc(C(CNC(=O)c2oc3ccccc3c2C)N2CCCC2)cc1 (stereo not drawn)	21µM*	?	nt	nt	-13	-13%
COc1ccc(C)cc1-n1nnnc1SCn1nnc2ccccc2c1=O	16µM*	16µM*	-18%	19%	-14	5.8µM*
